Experimental data reported in PubChem BioAssay (NCI).
This is part of a sample that, as a whole, favours compounds with a hit. Of some 83,000 tested, about 20% had one in any assay.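 In brief: 96-well plates, 48 h treatment, single concentration, percent growth endpoint.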 The source made the active and inactive calls. How the source made its calls: active means growth percent below 10; inactive means the rest.

What was measured:
Test in all cases: NCI-60 one-dose screen, 48 h (100 = growth as untreated, 0 = no growth, -100 = all killed)
Settings in all cases: 10 µM unless noted
SR leukemia = tested on: SR leukemia
RPMI-8226 leukemia = tested on: RPMI-8226 leukemia
OVCAR-8 ovarian = tested on: OVCAR-8 ovarian
OVCAR-5 ovarian = tested on: OVCAR-5 ovarian
OVCAR-4 ovarian = tested on: OVCAR-4 ovarian
SK-OV-3 ovarian = tested on: SK-OV-3 ovarian
IGROV1 ovarian = tested on: IGROV1 ovarian
OVCAR-3 ovarian = tested on: OVCAR-3 ovarian
HS 578T breast = tested on: HS 578T breast
NCI/ADR-RES ovarian = tested on: NCI/ADR-RES ovarian
T-47D breast = tested on: T-47D breast
BT-549 breast = tested on: BT-549 breast
MDA-MB-435 melanoma = tested on: MDA-MB-435 melanoma
SW-620 colon = tested on: SW-620 colon
MCF7 breast = tested on: MCF7 breast
HCT-116 colon = tested on: HCT-116 colon
HCC-2998 colon = tested on: HCC-2998 colon
KM12 colon = tested on: KM12 colon

Measured: growth

CCOP(=O)(OCC)OC[C@]12CCC(C)(C)C=C1[C@H]1CC[C@@H]3[C@@]4(C)CC[C@H](OP(=O)(OCC)OCC)C(C)(C)[C@@H]4CC[C@@]3(C)[C@]1(C)CC2
inactive: T-47D breast 13.5%
active: SR leukemia -27.4% | RPMI-8226 leukemia -43% | OVCAR-8 ovarian -27.3% | OVCAR-5 ovarian -26.8% | OVCAR-4 ovarian -1.21% | SK-OV-3 ovarian -2.62% | IGROV1 ovarian -20% | OVCAR-3 ovarian -85.5% | HS 578T breast -13.5% | NCI/ADR-RES ovarian 0.702% | BT-549 breast -20.2% | MDA-MB-435 melanoma -38.4% | SW-620 colon -48.4% | MCF7 breast -47.5% | HCT-116 colon -59.8% | HCC-2998 colon -50.9% | KM12 colon 3.6%

CN(C)CCNC(=O)c1ccc(-c2nc3ccc4[nH]ncc4c3c3c2COCC3)cc1
inactive: RPMI-8226 leukemia 44.3% | OVCAR-8 ovarian 11% | OVCAR-5 ovarian 27.5% | SK-OV-3 ovarian 14% | NCI/ADR-RES ovarian 92.2% | KM12 colon 16.4%
active: SR leukemia -25.1% | OVCAR-4 ovarian 2.78% | IGROV1 ovarian 0.798% | OVCAR-3 ovarian -6.74% | HS 578T breast -19.6% | T-47D breast -7.62% | BT-549 breast -16.2% | MDA-MB-435 melanoma 3.65% | SW-620 colon 3.1% | MCF7 breast 0.287% | HCT-116 colon 2.59% | HCC-2998 colon -20.8%

COc1ccc2c(c1)c(CC(=O)[Se]CC(=O)O)c(C)n2C(=O)c1ccc(Cl)cc1
inactive: SR leukemia 101% | RPMI-8226 leukemia 98.4% | OVCAR-8 ovarian 101% | OVCAR-5 ovarian 104% | OVCAR-4 ovarian 103% | SK-OV-3 ovarian 116% | IGROV1 ovarian 74.5% | OVCAR-3 ovarian 113% | HS 578T breast 85.8% | NCI/ADR-RES ovarian 103% | T-47D breast 103% | BT-549 breast 122% | MDA-MB-435 melanoma 51.2% | SW-620 colon 113% | MCF7 breast 37.4% | HCT-116 colon 98.1% | HCC-2998 colon 119% | KM12 colon 101%
